29 molecules from the supplement of paper PMC12632987 can be followed below.

Whole data set: some 1,800 sequences, median “median log2 fold change of GCK-ALFA target abundance (FLAG IP / Myc IP barcode read proportion)” near 0.14, cut for the lowest 2% near -0.84. The sample as a whole holds a higher share of the lowest values than the screen did.

To fix the notation:
T1: TRAF2, Q12933
T1 chain: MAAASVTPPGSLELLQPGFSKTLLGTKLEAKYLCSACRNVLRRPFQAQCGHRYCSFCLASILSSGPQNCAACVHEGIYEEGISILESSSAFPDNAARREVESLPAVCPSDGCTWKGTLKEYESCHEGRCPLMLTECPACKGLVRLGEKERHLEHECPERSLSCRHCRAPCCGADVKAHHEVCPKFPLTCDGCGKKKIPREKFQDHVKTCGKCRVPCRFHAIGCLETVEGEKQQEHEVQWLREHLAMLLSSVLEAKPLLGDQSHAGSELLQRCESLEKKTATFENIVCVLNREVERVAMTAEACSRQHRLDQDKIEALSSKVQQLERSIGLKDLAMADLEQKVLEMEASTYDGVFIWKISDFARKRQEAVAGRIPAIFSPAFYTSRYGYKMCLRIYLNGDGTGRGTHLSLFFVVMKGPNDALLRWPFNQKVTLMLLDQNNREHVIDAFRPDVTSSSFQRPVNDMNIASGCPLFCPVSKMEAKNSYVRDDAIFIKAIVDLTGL

B1: traf2_out_14_149_1260 (protein)
chain: SATEERRRALREALELFERAAELLAAAIAAGSNDLDVEELRRLLEEAREILSKQGFVLGSLLAIEELLEEAEELTEEDLRRLLELAERAAESLEVLAEML
B2: traf2_out_17_178_1741 (protein)
chain: SKEEILKEISKLADEMIDVSREAAEKLTELAEKEGILTPELRERLDLVARTSNLYAFEEVANELIELSKNKEEIQKLLDETTKKLRELRKKIQEAVEKLK
B3: traf2_out_13_95_1214 (protein)
chain: SAEANAELREVAREYTDRAEAVIDALAAALAPDPEVQPDMDAIRAAFRRNGVRQAIALIRAAAARHPEHKADFDAAAAELEAIRREAGRRFAEILKRDEE
B4: traf2_out_9_108_2593 (protein)
chain: MTKEEILEEKFKKVEELVKEFIEEVDLTEEQKEELEEAIKNAKELYEKGLKETAIILLAIDLARVASKVGEEAVKELLEKLKKIDERAYSAAERMVKLLK
B5: traf2_out_17_162_1623 (protein)
chain: SPEEEELKRYEEELKELEKEKKELEKKAEKIDELSKEELTDLLVEASEARRRARELAERIERKREELNDPRLEELLKRAEEIAEEFQRIANKFYKKLEEK
B6: traf2_out_1_33_1031 (protein)
chain: SAEIERKSMALLRRTTGEMYRLLRETEEKMEKLLEEGKPAEEIEKLAEETRKKIKEIADKAIAELKALGDDLTADILESEKTDILKRLDEIKKEILAKLK
B7: traf2_out_20_38_2038 (protein)
chain: SEEEEEEERLERLVEVANAALDRYEARIAALQAEGKSVAEIAEWAKEEIRRILGEAGLEEEAEELIAQVRTVENRPDALRLIARILARAEALAYQKELQK
B8: traf2_out_11_131_661 (protein)
chain: MDAVAMAKSVAARVDERLALAKTLSPEERTRLARQALDSIEALAEYLTSHVSEMSKEDVEEAVKILRASAKKVLAADPSVAEDVKEVEKALKKLLEAAKA
B9: traf2_out_20_38_2029 (protein)
chain: SEEEEEERRLEELIKVANDSYDKYTKKFEKLVAEGKTVEEIAELAKKEVKEKLTAAGLEEEAKELIEDIDRALSSPNALRLIVRILARADALVHQKKINE
B10: traf2_out_3_89_2291 (protein)
chain: SMEKEKKIKEAKERAERYVKGFEKNARRVAKEMLEEGHSLETLRGVLEAARTAIVETFGETLKEEGIDKETRDKILEELKKKLDEIVEEVVEEAKKRREE
B11: traf2_out_11_169_862 (protein)
chain: KEEEFNRKLIDFALEVEDEAKKKLKEFALKLAKEAGLDVAEVEAIFEKHKNSSLSAIASALIEYFRSKGKEEEAEKILKKHDELKEEINKKVSEKIKELK
B12: traf2_out_16_177_1458 (protein)
chain: ELDRVMDRLVILSLIRRAALEIVRSNSPEAERYLAEARAEAEAAGDEEGLARIARIEELAAQNTPEARAELRALAAEAQREAQRLANEAERLIRERAAAE
B13: traf2_out_20_38_2034 (protein)
chain: SMEEEEEEKLEEIIEVANEALDKYEAEIAKWKAEGKTVEEIAEEAKKKVKELLSKVGLEEEAKILIEEIDLALSSPDAERLIARTLARAEALVKQKELNE
B14: traf2_out_20_38_2035 (protein)
chain: SEEEEEEEKLEEIIEVANEAYDEYMAWIAERKAAGKTVEEIAEEAKEEVKELLSKVGLEEEAEILIEDIDRALSSPDAERLIARTLARAVALVKQKELNK
B15: traf2_out_1_71_1752 (protein)
chain: SPEAEKAEKALEDMAKSIAEGMKTEEALERYLEAFRNHIKRVKALAKANKDDEAVKAGSIADLNLEAELLEKIAKYVDEESKKKLEELAKEAKKAAEEIK
B16: traf2_out_13_95_1034 (protein)
chain: SRELAEKIMEIADEAEEKILKLLEEKSKELADDPEMVKVLEEARRLALTRGVNEAIHLLREASERFPEYKEELDKLIEEIEKIREEAGKKVAELIKEEEE
B17: traf2_out_20_38_2036 (protein)
chain: SMEEEEEEKLEEIIRVANEAYDAYEAEIAALKAAGKTVEEIAAIAKERVRELLSKVGLEEEAEILVEDIDLALSSPEAERLIARILARAEAKVKQKELNE
B18: traf2_out_20_38_2022 (protein)
chain: SEEEEEKKKLEELVKVANEAYDEYTARFAEWKAAGKTVEEIAEEVKERIRELLTAAGLEEEAEILIEEVDLALKSPEAERLLVRTLARAVALVHQKELQK
B19: traf2_out_13_95_1078 (protein)
chain: SAEANKKIMEIADEMLEKSLKILKELSKKVADNPEMKAAVEEAIHLAETQGINAAIHLLEKLSEANPEYKELLDEAIKKLKEIKEEAGKKVAEILKEEKE
B20: traf2_out_11_155_677 (protein)
chain: EKKREINNALVDEMAAIDDATRAALDAIVDAAAAAHPEHAAALRAARDATRPYPGSSRGRALAALFRELGLEDYAAQVEALLAAAQKEKNAALKAHEAKL
B21: traf2_out_20_3_2096 (protein)
chain: EELKKELEKALEEAEKLIKEAIKLADEETAKKLKELLKKLKEAKELPLDDQLVELSEVRRELLELAEKAKKEGKEELAKILEEAADKINRAMNLAYKIIE
B22: traf2_out_17_178_1700 (protein)
chain: SKEEIRKKISELTDELIDHADRYGTALLARLRAEGVLSPEELAALDAALASGSNRTLLATAEELIPRSAASPETRALLAEWRAETREIAKKIAEAYEKYE
B23: traf2_out_18_167_1855 (protein)
chain: EEELKKKLEEATDELVKLSEVKRLARTALQLLETDPAAFPAAKAALIAALRAHGELAHLADRLEAAPPEEQPAVLEEIVEEAQRLANEKYKEIEELRKKL
B24: traf2_out_5_63_2338 (protein)
chain: SEREELTALAREADRAVRAILEALKAGKREEARKLVEEVAKDPELLRTAIGIARAELKYYSLQPEKKEEEKIAKELLKLLEEAAKRREEEERREREEALA
B25: traf2_out_17_178_1715 (protein)
chain: TKEAARAEISAATDEMIDLAEAAAARLLAIAEAEGSLSPEELAELRRARRLGSARTTRALMRRAIPRSPSAAEVQALLDDFEKRYAELSKKIAEALKKYE
B26: traf2_out_15_180_1332 (protein)
chain: MTEEELEKRIELVAEVADEADERVREELAAAGVTSPEHLALARSGVRAVITHVFAGWEEEAEEVEEIVAARLPEELRPLFRRLVEEARRRAEEALERLKK
B27: traf2_out_6_3_2518 (protein)
chain: MEESIRRDAAKVLENMGITTAEQLLRLVKANVNAVKKLVSRKDVDRADLAGAESVLNLTRAMVEVAAETLPDLTEEQKAEMLALIEEARELVEKKRKELE
B28: traf2_out_6_3_2529 (protein)
chain: SEEKLREDARTILENMGITTAEQLLRLVKAEVNAVKQLVSRPDVDRADLAGARSVLALTRAMVEVAAETLPSLTPEQAEEALALIDETEKLVEKREKELE
B29: traf2_out_6_3_2519 (protein)
chain: MEESLREDARTVLKNMGITTAEQLLRLVKAEVNAVKKLVSRKDVDRADLAGAESVLALTRAMVEVAAEELPDLTEEQKAEMLELIEEAEKLVEEKRKELE

The assay concerns the target T1, TRAF2, Q12933. As to the kind of experiment: median log2 fold change of GCK-ALFA target abundance (FLAG IP / Myc IP barcode read proportion) (log2 ratio); each designed protein is fused to an ALFA-tag nanobody in HEK293 cells to bring the named protein to FLAG-tagged glucokinase (GCK); Myc marks an untargeted standard; higher = target protein stabilised (more abundant). The conditions noted are these: target protein: 3xFLAG-MCP-GCK-ALFA reporter; HEK293 landing pad (RPLP). The essentials: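 Binders fused to an ALFA nanobody were recombined as a library into HEK293 landing-pad cells, which were induced with 2 μg mL^−1 doxycycline and then transfected to express a FLAG-tagged target and a Myc-tagged standard. After 48 h, circular RNA barcodes recovered by anti-FLAG and anti-Myc immunoprecipitation of lysates were reverse transcribed, amplified and sequenced. Each binder's target abundance is the median log2 ratio of FLAG to Myc barcode read proportions, from barcodes present at ≥10^−7 in both replicates, binders carrying ≥3 barcodes per replicate, a 10^−6 pseudocount and pooled replicates.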
Take B1: the “median log2 fold change” value stood at 0.0539.
Turning to B2, the “median log2 fold change” value is -0.0674.
Under B3 stands -0.892; under B4, -0.0117.
Under B5 stands 0.4.
With B6, the “median log2 fold change” value was found to be 0.233.
Then B7, with -1.39; and B8, with 0.0951.
Under B9 stands -1.3.
Then B10, with -0.996.
As to B11, the “median log2 fold change” value was 0.0801.
Turning to B12, the “median log2 fold change” value was -0.327.
Under B13 stands -0.126; under B14, -1.16; under B15, -0.948.
Under B16 stands -0.375; under B17, -1.27; under B18, -0.885.
Under B19 stands 0.00315; under B20, -0.00384.
For B21, the “median log2 fold change” value stood at 0.177.
For B22, the “median log2 fold change” value worked out at 0.0128.
Then B23, with 0.405; and B24, with 0.165.
Under B25 stands -0.171; under B26, -0.0893.
B27: the “median log2 fold change” value is -0.905.
Under B28 stands -0.16.
Under B29 stands -0.45.
